The results in this text go back to PubChem BioAssay.

Experiment [1] can be described thus: inhibitors of TNFa-induced NFkB p65 translocation, primary screen, imaging, HUVEC, MLSMR starter and 10KST1 sets (AID 438;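 active = inhibition above 20% together with a positive visual image hit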;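 note: compound added about 3h40 before a 20 min TNFalpha stimulation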;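 for inhibition: signal is the nuclear over cytoplasmic p65 intensity ratio per well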). The settings on record: HUVEC TNFa-induced p65 nuclear translocation; cell count: measured here: nuclei count (cytotoxicity indicator), at 2.08 µM; inhibition: at 2 µM, stronger effect = higher value, 0% TNFa-plus-vehicle, 100% no-TNFa wells.
Experiment [2] can be described thus: reduction of polyQ htt aggregates in cells – imaging, exon1htt(103Q)mCFP cells, high-content imaging, primary screen (AID 483;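 active = visual image review flags a hit and inhibition of aggregation exceeds 20%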;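 note: compound exposure lasted 3 days before fixation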;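 for nuclei count: percent of the per-plate median nuclei count of sample wells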). The settings on record: exon1htt(103Q)mCFP cell line, aggregate imaging, at 2 µM; inhibition of aggregation: stronger effect = higher value; nuclei count: measured here: cell count, toxicity.
Experiment [3] in a line: endothelial E-selectin expression blockers – imaging, HUVEC, immunofluorescence, MLSMR starter and 10KST1 sets, primary screen (AID 487;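 active = visually confirmed hit in the image check and inhibition above 20%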;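 for inhibition: signal is fraction of cell area covered by stained E-selectin grains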;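 for nuclei count: 100% = median nuclei count of all wells on the same plate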). The settings on record: HUVEC TNFalpha-induced E-selectin immunofluorescence imaging, at 2 µM; inhibition: stronger effect = higher value; nuclei count: measured here: cell number, toxicity.
Experiment [4] in a line: Primary imaging screen for DUSP6 inhibitors that restore phospho-Erk in transfected HeLa cells, chemical complementation (AID 609;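 active = compounds giving at least 50% inhibition in the cell-based MKP-3 phosphatase rescue imaging test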;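 for inhibition: phospho-Erk level distribution per well compared with pooled transfected vehicle control wells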). The settings on record: HeLa MKP-3 transfected, phospho-Erk imaging KS statistic, at 10 µM, cells stimulated with TPA for 15 min.
Experiment [5] deals with Dual specificity protein phosphatase 6 (Homo sapiens) (UniProt Q16828). The description is as above. The settings on record: HeLa MKP-3 transfected, phospho-Erk imaging KS statistic; at 10 µM; stronger effect = higher value; cells stimulated with TPA for 15 min.
Sequence of Dual specificity protein phosphatase 6 (Homo sapiens) (Q16828 whole entry, looked up): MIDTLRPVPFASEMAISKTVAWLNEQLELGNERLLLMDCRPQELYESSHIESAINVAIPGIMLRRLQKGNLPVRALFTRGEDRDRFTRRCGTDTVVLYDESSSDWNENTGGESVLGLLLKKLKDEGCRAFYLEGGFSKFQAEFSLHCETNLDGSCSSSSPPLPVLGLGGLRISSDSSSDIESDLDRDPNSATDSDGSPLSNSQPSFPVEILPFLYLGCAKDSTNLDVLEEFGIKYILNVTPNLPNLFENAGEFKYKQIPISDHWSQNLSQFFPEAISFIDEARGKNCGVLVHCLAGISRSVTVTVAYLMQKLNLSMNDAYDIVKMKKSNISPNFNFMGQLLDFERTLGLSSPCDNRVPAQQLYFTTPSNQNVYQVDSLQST
Experiment [6] concerns the target Voltage-gated potassium channel subunit beta-2 (Rattus norvegicus) (UniProt P62483). Description: inhibitors of rat Kvbeta2 reductase activity – biochemical, NADPH fluorescence, primary screen (AID 622).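 Note: slope of raw intensity against log time taken from 70 to 1610 s.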 The settings on record: recombinant KvBeta, 4-cyanobenzaldehyde reduction, at 10 µM, stronger effect = higher value.
The target is the same in experiment [7]. The experiment in a line: enhancers of rat Kvbeta2 NADPH turnover – biochemical, NADPH fluorescence, primary screen (AID 623;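 active = NADPH fluorescence slope more negative than the mean of all samples by about 3 SD, 99.7% confidence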;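 note: fluorescence intensity change per second fitted from 20 to 320 s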). The settings on record: Recombinant KvBeta, NADPH fluorescence decrease slope, 10 min; at 10 µM; stronger effect = lower value.
The target of experiment [8] is Alpha-2C adrenergic receptor (Homo sapiens) (UniProt P18825). Description: compounds altering alpha2C-coupled GIRK flux – cell-based, HEK293 alpha2C/GIRK1/2, thallium flux, primary screen (AID 624;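 active = fluorescence slope after compound addition differing from the mean of all screened samples at 99.7% confidence, in either direction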;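 note: slope of fluorescence ratio to pre-addition baseline per second over 15 to 24 s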). The settings on record: thallium flux BTC fluorescence, at 10 µM, actives lie on both sides.
Sequence of Alpha-2C adrenergic receptor (Homo sapiens) (P18825 whole entry, looked up): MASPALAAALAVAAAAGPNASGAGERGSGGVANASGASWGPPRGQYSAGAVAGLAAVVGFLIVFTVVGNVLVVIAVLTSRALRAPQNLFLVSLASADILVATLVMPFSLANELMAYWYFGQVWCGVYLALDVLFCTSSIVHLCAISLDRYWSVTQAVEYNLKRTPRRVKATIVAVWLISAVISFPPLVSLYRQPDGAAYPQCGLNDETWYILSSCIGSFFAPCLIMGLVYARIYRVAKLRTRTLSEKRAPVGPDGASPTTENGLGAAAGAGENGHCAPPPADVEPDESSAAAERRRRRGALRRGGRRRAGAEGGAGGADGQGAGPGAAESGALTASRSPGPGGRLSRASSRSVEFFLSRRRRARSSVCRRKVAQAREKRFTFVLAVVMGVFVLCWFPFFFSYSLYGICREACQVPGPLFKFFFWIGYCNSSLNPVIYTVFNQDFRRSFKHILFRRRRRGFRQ
Experiment [9] is described as follows: inhibitors of larval lipid processing in zebrafish, primary screen, whole organism, PED6 fluorescence, gall bladder and intestine (AID 686;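 active = a full or partial loss of lipid-probe fluorescence in the fish gall bladder, intestine or both, judged by eye; inactive = no fluorescence loss, or compound toxic to the fish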;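 note: larvae 5 to 7 days old with five fish per well; signal comes from phospholipase A2 cleavage of quenched PED6 carried via bile; overnight exposure to compound and PED6 before scoring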). The settings on record: Zebrafish larvae PED6 lipid processing, fluorescence scoring; screened at 20 µM (by protocol).
Experiment [10] in a line: loss of swimming-algae plug formation – whole organism, Chlamydomonas reinhardtii, WT vs cilia-less mutant, absorbance, 96-well, primary screen (AID 463189;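 active = inhibition at or above 50% relative to wild type and mutant plate controls; inactive = inhibition below 50%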;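 note: 0% = wild type cc124 cells in DMSO and 100% = ciliumless bld1 mutant cells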). The settings on record: Chlamydomonas reinhardtii gravitaxis, OD600 absorbance, 2 days; at 10 µM; stronger effect = higher value.
Experiment [11] in a line: blockers of RIG-like receptor reporter activation – cell-based, Sendai virus stimulus, luciferase, 10K MLSCN set, TLR/RLR signaling modifier project, primary screen (AID 602276;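 active = inhibition at or above 50% at 10 µM; inactive = inhibition below 50%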;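 note: firefly luciferase from ISG56 promoter only with Renilla not read in this screen; 0% = Sendai virus plus DMSO and 100% = medium plus DMSO without virus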). The settings on record: HEK293 RL24 IRF3 luciferase reporter, at 10 µM, stronger effect = higher value.
Experiment [12] is described as follows: TLR3 IRF3 reporter activation blockers – cell-based, poly I:C stimulus, luciferase, 10K MLSCN set, primary screen (AID 602277;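 active = inhibition of the reporter signal at or above 50%; inactive = inhibition below 50%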). The settings on record: HEK293-TLR3 RL24 IRF3 luciferase reporter, at 10 µM, stronger effect = higher value. A general note: In a reporter assay the amount or activity of a reporter protein is the signal.
Where [13] appears, read: measured here: cell density z-score.
Setting [14] is: measured here: nuclear c-Myc green intensity z-score.
Where [15] appears, read: measured here: nuclear pErk red intensity z-score, stronger effect = higher value.

Where “and” joins values, the source holds several entries; their conditions need not be identical. Equal entries are not always repeated. Calls of active or inactive are those of the source.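 Rule for the calls, unless noted: active = fluorescence slope higher than the sample average by over 3 SD (cut at about -0.22 in these data, passing the limit was not always enough); inactive = the rest.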

As usually defined, the inhibition is the drop in the measured response relative to a control, in per cent.

Sequence of Voltage-gated potassium channel subunit beta-2 (Rattus norvegicus) (P62483 whole entry, looked up): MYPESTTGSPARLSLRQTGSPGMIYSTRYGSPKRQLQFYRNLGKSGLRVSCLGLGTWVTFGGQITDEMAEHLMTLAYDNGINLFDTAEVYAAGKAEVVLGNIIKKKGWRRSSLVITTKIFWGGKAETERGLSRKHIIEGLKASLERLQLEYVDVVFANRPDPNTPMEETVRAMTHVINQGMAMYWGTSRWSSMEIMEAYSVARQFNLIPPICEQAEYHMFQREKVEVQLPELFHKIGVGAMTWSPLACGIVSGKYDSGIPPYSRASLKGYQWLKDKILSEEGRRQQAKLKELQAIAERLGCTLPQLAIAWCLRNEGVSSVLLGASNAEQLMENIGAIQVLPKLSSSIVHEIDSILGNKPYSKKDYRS

`Cn1ncc2c(Nc3ccccc3Br)ncnc21`: in [1], the cell count was determined as 339. Besides, the inhibition was -21% (inactive) in experiment [1]; -72.4% (inactive) in experiment [3]; 14% (inactive) in [5]; 13.6% (inactive) in [10]; 2.79% (inactive) in experiment [11]; -6.76% (inactive) in [12]. In experiment [2], the inhibition of aggregation was 21.2% (inactive). Besides, the nuclei count stood at 99.3% in experiment [2] and 128% in [3]. The z-score is 0.246 in experiment [4] (setting [13]), -0.649 in [4] (setting [14]) and -0.252 in [4] (setting [15]). In addition, in [6], the fluorescence slope was -0.443 (inactive). The NADPH fluorescence slope in experiment [7] is -2.6e-05 (inactive). In experiment [8], the slope was 0.00658 (inactive). For the same molecule, in experiment [9], the call was inactive.

For the molecule `Nc1ccc2[nH]ncc2c1`, the cell count in [1] turned out to be 684. In addition, the inhibition is 7.9% (inactive) in [1]; -64.7% (inactive) in experiment [3]; 27.9% (inactive) in [5]; -11% (inactive) in experiment [10]; 11.4% (inactive) in experiment [11]; 31.1% (inactive) in experiment [12]. In addition, the inhibition of aggregation in experiment [2] is -14.5% (inactive). In addition, the nuclei count in [2] was determined as 106%; in [3] it was 141%. Moreover, the z-score was 0.816 in experiment [4] (setting [13]), 1.08 in experiment [4] (setting [14]) and -0.122 in experiment [4] (setting [15]). In addition, in experiment [6], the fluorescence slope was -0.496 (inactive). In experiment [7], the NADPH fluorescence slope is -6.9e-05 (inactive). In addition, in [8], the slope was 0.00441 (inactive). For the same molecule, in [9], the molecule was classed as inactive.

As for `CCCCOc1cc(C(=O)NCCN(CC)CC)c2ccccc2n1`, the cell count in experiment [1] is 511 and 578. Further, the inhibition in experiment [1] is -5.3% (inactive) and -4.6% (inactive); in [3], 13% (inactive) and -47.1% (inactive); in [5], 11.3% (inactive) and -6.41% (inactive); in experiment [10] it was 1.51% (inactive) and 12.2% (inactive); in experiment [11], 4.17% (inactive) and 5.36% (inactive); in experiment [12], 54.6% (active) and 61.4% (active). Further, in experiment [2], the inhibition of aggregation is 9.3% (inactive) and -1.1% (inactive). Also, the nuclei count in experiment [2] is 92.4% and 92.8%; in experiment [3], 125% and 129%. Further, the z-score in experiment [4] (setting [13]) is -0.0512 and 0.242; in experiment [4] (setting [14]), 1.21 and -0.093; in experiment [4] (setting [15]), 0.116 and 1.52. Besides, the fluorescence slope in experiment [6] is -0.452 (inactive) and -0.465 (inactive). Further, the NADPH fluorescence slope in experiment [7] is -7.4e-05 (inactive) and -5.9e-05 (inactive). In experiment [8], the slope is 0.00498 (inactive) and 0.00574 (inactive). In [9], the molecule was classed as inactive.

Turning to `CC(C)CCNC(=O)[C@H](CC(C)C)NC(=O)[C@H]1O[C@@H]1C(=O)O`, the cell count in experiment [1] was 625. For the same molecule, the inhibition is -6.9% (inactive) in experiment [1]; -39.7% (inactive) in experiment [3]; 9.37% (inactive) in experiment [5]; 10.6% (inactive) in experiment [10]; 10.1% (inactive) in [11]; 34.8% (inactive) in [12]. Moreover, the inhibition of aggregation in [2] is 11.7% (inactive). Also, the nuclei count was found to be 98.3% in experiment [2] and 134% in experiment [3]. Further, the results for the z-score in [4] (setting [13]), in experiment [4] (setting [14]) and in [4] (setting [15]) were 0.0708, 0.541 and 0.76, respectively. The fluorescence slope in experiment [6] is -0.496 (inactive). In addition, the NADPH fluorescence slope in [7] is -1.1e-05 (inactive). Besides, in [8], the slope is 0.00458 (inactive). The molecule was called inactive in [9].

As for `OC[C@H]1O[C@@H](n2cnc3c(Nc4ccccc4)ncnc32)[C@H](O)[C@@H]1O`, the cell count in experiment [1] turned out to be 606. Besides, the inhibition was -3.3% (inactive) in experiment [1]; -19.9% (inactive) in experiment [3]; -0.828% (inactive) in experiment [5]; -14.4% (inactive) in experiment [10]; -32.6% (inactive) in experiment [11]; -55.1% (inactive) in experiment [12]. For the same molecule, the inhibition of aggregation in experiment [2] was 17.1% (inactive). The nuclei count amounted to 104% in experiment [2] and 107% in [3]. In addition, the z-score was 1.07 in experiment [4] (setting [13]), -1.93 in experiment [4] (setting [14]) and -0.432 in experiment [4] (setting [15]). The fluorescence slope in [6] is -0.459 (inactive). The NADPH fluorescence slope in experiment [7] is -4.6e-05 (inactive). The slope in experiment [8] is 0.00784 (inactive). In experiment [9], the molecule was classed as inactive.

As to `CCN1CCN(c2nc3c(C)cccn3c(=O)c2/C=C(\C#N)S(=O)(=O)c2ccccc2)CC1`, in [1], the cell count was 501. In addition, the inhibition in [1] was -1.7% (inactive); in experiment [3], -71.1% (inactive); in experiment [5], 3.5% (inactive); in [10], 18.9% (inactive); in experiment [11], 9.29% (inactive); in experiment [12], 23.8% (inactive). Also, the inhibition of aggregation in experiment [2] is -13.4% (inactive). For the same molecule, the values for the nuclei count in [2] and in experiment [3] were 108% and 118%, respectively. Further, the figures for the z-score in experiment [4] (setting [13]), in [4] (setting [14]) and in experiment [4] (setting [15]) were 0.894, -1.58 and 2.23, respectively. In addition, in experiment [6], the fluorescence slope was -0.517 (inactive). For the same molecule, the NADPH fluorescence slope in experiment [7] is -1.8e-05 (inactive). Further, in experiment [8], the slope is 0.00181 (inactive). Besides, the molecule was classed as inactive in experiment [9].

With `c1ccc(Cc2nnc3n2CCCCC3)cc1`, the cell count in experiment [1] is 427. The inhibition was -7.4% (inactive) in [1]; -122% (inactive) in [3]; -0.608% (inactive) in experiment [5]; 22.9% (inactive) in experiment [10]; 13.8% (inactive) in experiment [11]; 22.9% (inactive) in experiment [12]. The inhibition of aggregation in experiment [2] was 0.9% (inactive). Also, the nuclei count in [2] stood at 104%; in experiment [3] it was 114%. The z-score in experiment [4] (setting [13]) was -1.13; in experiment [4] (setting [14]) it was -0.00465; in experiment [4] (setting [15]), -0.441. In experiment [6], the fluorescence slope was -0.55 (inactive). The NADPH fluorescence slope in [7] is -4.5e-05 (inactive). Besides, the slope in [8] is 0.0052 (inactive). Further, in [9], the molecule was classed as inactive.

For the molecule `O=C(NC1(C(F)(F)F)C(=O)Nc2c1c(=O)[nH]c(=O)n2Cc1ccco1)C1CCCCC1` (stereo not drawn), the cell count in [1] turned out to be 463. Also, the inhibition in experiment [1] is 4.1% (inactive); in experiment [3], -64.3% (inactive); in experiment [5] it was 3.5% (inactive); in [10], 30.9% (inactive); in experiment [11], 12.9% (inactive); in experiment [12], 19.7% (inactive). The inhibition of aggregation in experiment [2] is -6.3% (inactive). The nuclei count was found to be 116% in experiment [2] and 112% in experiment [3]. Moreover, the z-score is -1.32 in [4] (setting [13]), 1.09 in experiment [4] (setting [14]) and 0.0354 in [4] (setting [15]). The fluorescence slope in experiment [6] is -0.49 (inactive). Also, the NADPH fluorescence slope in experiment [7] was 1.3e-05 (inactive). For the same molecule, the slope in [8] is 0.00536 (inactive). The molecule was classed as inactive in experiment [9].

Consider `Cc1ccc2nc(C(F)(F)F)c(C#N)c(N)c2c1`, for which the cell count in [1] is 451. Further, the inhibition in experiment [1] is -9.7% (inactive); in experiment [3], -14.1% (inactive); in [5], 1.75% (inactive); in experiment [10] it was -8.78% (inactive); in [11], 20% (inactive); in experiment [12], -10.8% (inactive). In experiment [2], the inhibition of aggregation is 11% (inactive). For the same molecule, the nuclei count in experiment [2] was 77.3%; in experiment [3], 90.7%. In addition, the z-score was -0.557 in experiment [4] (setting [13]), -0.479 in [4] (setting [14]) and -0.0348 in experiment [4] (setting [15]). Besides, the fluorescence slope in [6] was -0.49 (inactive). For the same molecule, the NADPH fluorescence slope in experiment [7] was -2e-05 (inactive). In addition, the slope in experiment [8] was 0.00524 (inactive). Moreover, the result in experiment [9] was inactive.
